Out of some 2,300 compounds screened, about 430 (19%) were called active. Only a sample is shown. A number with no mark means an inactive call.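 How the source made its calls: active means mean activation across triplicates above the hit threshold derived in the original primary screen (cut at about 15% in these data); inactive means the rest.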
Target: 5-hydroxytryptamine receptor 2A (Mus musculus) (UniProt P35363)
Assay: agonist activity at mouse 5-HT2A receptor – cell-based, luminescence, CHO-K1 PathHunter, triplicate, confirmation (AID 624381)
Conditions: CHO-K1 PathHunter beta-arrestin recruitment, at 7.6 µM, stronger effect = higher value, DMSO 0%, 30 µM serotonin 100%

Chain of 5-hydroxytryptamine receptor 2A (Mus musculus) (P35363 whole entry, looked up): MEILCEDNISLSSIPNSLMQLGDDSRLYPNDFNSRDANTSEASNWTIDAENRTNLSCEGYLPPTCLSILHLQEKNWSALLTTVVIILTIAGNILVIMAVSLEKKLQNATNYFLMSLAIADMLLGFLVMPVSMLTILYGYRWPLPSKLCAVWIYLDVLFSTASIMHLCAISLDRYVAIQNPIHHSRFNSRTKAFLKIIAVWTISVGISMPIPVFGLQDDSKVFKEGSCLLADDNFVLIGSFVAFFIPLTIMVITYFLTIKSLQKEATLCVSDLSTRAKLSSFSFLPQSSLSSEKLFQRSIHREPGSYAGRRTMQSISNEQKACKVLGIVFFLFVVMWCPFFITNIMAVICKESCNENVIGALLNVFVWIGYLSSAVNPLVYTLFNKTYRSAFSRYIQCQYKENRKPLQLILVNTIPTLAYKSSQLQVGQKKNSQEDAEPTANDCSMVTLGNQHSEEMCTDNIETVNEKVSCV

Going from `Cc1[nH]c2ccccc2c1CCN(Cc1cccs1)C(=S)NC(C)(C)C` to `C/C(=N\NC(=O)COc1c(C)cccc1C)c1cccs1`, the activation falls from 4.41% to -2.38%.

First: CCOc1ccc(/C(O)=C2\C(=O)C(=O)N(c3ccc(OC)cc3)C2c2ccccc2[N+](=O)[O-])cc1 (stereo not drawn)
Second: COc1ccc(NS(=O)(=O)c2cc(C(=O)Nc3ccccc3C(=O)O)ccc2C)cc1
The activation of the first is lower: 1.71% for the first, 5.94% for the second.

Compared with `CCCCn1c(N)c(N(CC(C)C)C(=O)CSc2ccc([N+](=O)[O-])cc2)c(=O)[nH]c1=O`, `CCCCC(CC)CNC(=O)CCCCn1c(=O)[nH]c2ccsc2c1=O` (stereo not drawn) is lower in activation: 0.81% for the first, -3.5% for the second.

Compared with `C=CCn1c(=NC(=O)c2cccs2)sc2cc(NC(C)=O)ccc21`, `COC(=O)Cn1nc(-c2ccccc2)c2cc(Cl)ccc21` is lower in activation: -1% for the first, -5.87% for the second.

First: CCOC(=O)c1cc(-c2ccccc2C)n(Cc2cc(C)no2)n1
Second: Cc1ccc(NC(=O)CSc2nnc(COc3ccccc3C)o2)cc1
The activation of the first is higher: 2.4% for the first, -4.47% for the second.

Compared with `CSc1ncnc2c1ncn2CCCNCc1cccs1`, `COC(=O)c1ccc(CSc2nnc(NC(C)C)s2)cc1` is lower in activation: -4.72% for the first, -5.43% for the second.

Going from `COc1ccccc1CN1CCN(Cc2cc(OC)c(OC)cc2OC)CC1` to `Cc1cccc(CN2CCN(C3CN(Cc4ccccc4)S(=O)(=O)C3)CC2)c1` (stereo not drawn), the activation falls from 8.39% to 8.09%.

Compared with `CC(C)c1cc(C(=O)O)on1`, `CC(C)Oc1ccccc1C(=O)NC(CO)C(=O)O` (stereo not drawn) is lower in activation: 13.4% for the first, 0.21% for the second.

Compared with `O=C1CCc2cc(S(=O)(=O)N3CCC(C(=O)NCc4ccccc4Cl)CC3)ccc2N1`, `Cc1ccc(S(=O)(=O)N2CCN(c3ncnc4ccccc34)CC2)cc1` is higher in activation: -6.01% for the first, 9.56% for the second.

Going from `COc1ccc(C2c3[nH]c4ccccc4c3C[C@H]3C(=O)N(CC(C)C)CC(=O)N23)c(OC)c1` (stereo partly drawn) to `COC(=O)[C@@]1(Cc2ccc(F)cc2)[C@H]2c3cc(C(=O)N(C)C)n(CCc4c[nH]c5ccc(OC)cc45)c3C[C@H]2CN1C(=O)c1ccccc1`, the activation rises from 0.84% to 10.9%.

Going from `Cc1cccc(CN2CCN(C3CN(Cc4cn(Cc5cc(C)cc(C)c5)nn4)S(=O)(=O)C3)CC2)c1` (stereo not drawn) to `Nc1cc(C(=O)N2CCN(c3ccccc3Cl)CC2)ccc1N1CC2CC(C1)c1cccc(=O)n1C2` (stereo not drawn), the activation falls from 8.35% to -1.89%.

Compared with `Cc1cc(C(=O)OCC(=O)N2c3ccccc3NC(=O)C2(C)C)c(C)n1-c1ccccc1`, `Cc1ccc(NC(=O)CCOc2ccccc2)cc1S(=O)(=O)Nc1ccccc1Cl` is higher in activation: -2.45% for the first, 3.02% for the second.

First: COc1ccc(-c2nc3cc([N+](=O)[O-])ccc3o2)cc1OC
Second: Cc1cc([N+](=O)[O-])ccc1NC1CCCC1
The activation of the first is lower: -2.5% for the first, 13.5% for the second.

First: COc1ccc2[nH]cc(CCN3C(=O)c4ccc(C(=O)O)cc4C3=O)c2c1
Second: COc1ccc(/C=N/Nc2ccccc2C(=O)O)cc1
The activation of the first is lower: -1.14% for the first, 4.6% for the second.

Going from `COC(=O)[C@]12CCCCC=C1N(CCC1=CCCCC1)C(=O)[C@H](CC(=O)NCC1CCCCC1)C2` to `O=C(Nc1ccc2c(c1)[C@@H]1C[C@@H](CC(=O)N3CCCCC3)O[C@@H](CO)[C@@H]1O2)NC1CCCCC1`, the activation rises from -5.33% to -4.45%.

Compared with `COC(=O)c1cc(N2CCNCC2)nc2ccccc12`, `CS(=O)(=O)c1ccc2nc(NC(=O)C3CCCCC3)sc2c1` is lower in activation: 2.65% for the first, -0.86% for the second.

First: FC(F)(F)COc1nc(N2CCCCC2)nc(N2CCNCC2)n1
Second: CC1(Cc2cccc(C#N)c2)C(=O)Nc2ccc(-c3cccc(C(F)(F)F)c3)cc21 (stereo not drawn)
The activation of the first is higher: 8.3% for the first, -0.38% for the second.

First: N#CCSc1nn(-c2ccc(F)cc2)c(=S)s1
Second: O=C(Nc1cccc2cccnc12)c1ccc2sc([C@H]3C[C@H](O)[C@@H](CO)O3)nc2c1
The activation of the first is lower: -4.94% for the first, 4.32% for the second.

Going from `COCCN(Cc1cc2cc3c(cc2nc1Cl)OCO3)C(=O)c1cccc(C)c1` to `CC(=O)c1ccc(OCC(=O)N(C)C2CCS(=O)(=O)C2)cc1` (stereo not drawn), the activation falls from 3.25% to -3.74%.

Going from `CC(Nc1ccccc1)c1cccnc1` (stereo not drawn) to `NNc1cccc(C=Cc2ccccc2)cc1=O`, the activation rises from -3.04% to 1.74%.

`O=C(c1ccco1)N1CCN(CCOc2ccccc2)CC1` was tested, and the activation was 34.5% (active).
In the case of `COc1cccc(OC)c1OCCN1CCN(C(=O)c2ccco2)CC1`, the activation is reported as 78.4% (active).
With `Oc1ccc(CN2CCN(c3ncccn3)CC2)cc1` the activation was 101% (active).
With `Cc1ccc(CN2CCN(c3ncccn3)CC2)c(C)c1` the activation was 118% (active).
In the case of `O=C(CNCc1cccs1)Nc1cc(S(=O)(=O)N2CCCC2)ccc1Cl`, the activation is reported as 50.6% (active).
With `O=C(NCCCN1CCN(c2ccccc2F)CC1)C1CCC(=O)N1C1CCCCC1` (stereo not drawn) the activation was 41.4% (active).
With `CN(C)[C@@H]1C(=O)C(C(N)=O)=C(O)[C@@]2(O)C(=O)C3=C(O)c4c(O)ccc(Cl)c4[C@@H](O)[C@H]3C[C@@H]12` the activation was 40.1% (active).
In the case of `O=C(c1ccncc1)N1CCN(c2ccc3ccccc3n2)CC1`, the activation is reported as 17.1% (active).
